# Hits are enriched below; roughly 4.3% of the tested compounds scored in any of these assays.
# MITF TRPM1 inh: reduces MITF-dependent TRPM1 promoter luciferase signal. 330,000 compounds, 0.83% hits. AID 488899. inhibition, % at 12.5 µM. SK-MEL-5 TRPM1 promoter luciferase, 24 h;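 active means mean inhibition across replicates of 60% or more, whatever share of single replicates reaches that level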
# KKLEB cytotox: reduces viability of KKLEB cystic fibrosis airway cells; KKLEB CF airway cells viability, ATPlite luminescence, overnight; stronger effect = lower value; cells stimulated with P. aeruginosa culture filtrate; 360,000 compounds, 0.36% hits; activity change (cytotoxicity), % at 5 µM;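 active means corrected activity change at or below -50% at 5 µM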
# CHOP inh: blocks CHOP induction under ER stress; CHO-K1 CHOP-promoter luciferase, tunicamycin-induced, 15-18 h; 220,000 compounds, 3.8% hits; inhibition, % at 10 µM;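 active means compounds that reduced the stress-induced luciferase reporter signal by more than about 70% of percent inhibition, limit read from the data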;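 further: 0% = tunicamycin plus vehicle and 100% = wells without tunicamycin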
# Peg3 prom inh: Peg3 promoter activity inhibition; 360,000 compounds, 1.7% hits; HeLa PEG-Prom luciferase reporter, luminescence, overnight; inhibition, % at 20 µM;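 active means inhibition of at least 50% at 20 µM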
# CF NFkB inh: inhibitors of cystic fibrosis induced NF-kB; KKLEB NF-kB-GFP reporter, PAF-induced, GFP fluorescence overnight; inhibition, % at 5 µM; 360,000 compounds, 0.86% hits;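 active means at least 50% inhibition at 5 µM, scaled per plate between neutral and stimulator controls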;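 further: PAF is a Pseudomonas aeruginosa culture filtrate used as stimulus; plate controls were PAF-stimulated DMSO wells for no effect and unstimulated DMSO wells for full effect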
# HIF-2a inh: HIF-2a inhibition. 786-0 RCC cells HIF-2a reporter, luciferase luminescence, overnight. inhibition, % at 18.8 µM. 360,000 compounds, 0.72% hits. AID 624352;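 active means inhibition of the luminescence signal of 40% or more relative to plate controls, in a single-dose primary screen at 18.75 µM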
# Active calls of the source: *; · = not tested or not shown.
SMILES,MITF TRPM1 inh,KKLEB cytotox,CHOP inh,Peg3 prom inh,CF NFkB inh,HIF-2a inh
Cc1c(C(=O)NCCNc2ncc(C(F)(F)F)cc2Cl)cccc1[N+](=O)[O-],12.2,-9.2,·,0.9,11.5,-4.8
Cc1ccc(-c2onc3ccc(C=O)cc23)cc1,-7.9,1.0,-11.8,-176.3,-1.7,-46.4
CCCCN1C(=O)C(CC(=O)NCCc2ccccn2)CC(C(=O)N2CCCCCC2)=C1C (configuration not stated),·,·,·,·,·,8.0
O=C1S/C(=C\c2ccc(O)c([N+](=O)[O-])c2)C(=O)N1c1ccccc1Cl,3.2,12.2,48.1,9.3,4.0,-75.0
CC(C)(O)C#Cc1ccc(CN2CCC(n3nccc3NC(=O)C3CC3)CC2)cc1,1.3,-0.8,·,-20.9,-3.1,-11.9
CC1=CC2=NC(=O)C(c3ccccc3)C(=O)N2C=C1 (configuration not stated),10.0,18.3,·,-16.4,10.4,-42.0
O=C(Cc1ccccc1)Nc1ccc(S(=O)(=O)N2CCOCC2)cc1,13.5,-4.3,·,13.1,3.7,8.7
CCN(CC)CCNC(=S)Nc1ccc2nc(N3CCCC3)cc(C)c2c1,16.9,-7.0,16.1,31.6,0.6,13.9
Cc1ccc2nc(SCc3nc4c(cnn4-c4ccccc4)c(=O)[nH]3)[nH]c2c1,11.1,-14.0,72.9*,15.7,-1.7,-10.0
Oc1ccc(Cc2ccccc2)c2cccnc12,·,2.6,·,69.1*,0.5,5.4
Cc1ccc2nc(-c3ccccn3)c(Nc3ccccc3C)n2c1,36.4,-7.3,76.7*,5.0,13.1,-19.1
c1ccc2sc(Sc3ncnc4sccc34)nc2c1,-5.6,-43.8,65.5,-56.0,72.0*,-40.8
CCOc1ccccc1CNC(=O)C1CCCN(c2nnc(C)c3c(C)n(-c4ccccc4)nc23)C1 (configuration not stated),81.4*,3.0,·,54.7*,0.3,11.3
Nc1ccc2c3c(ccc([N+](=O)[O-])c13)CC2,·,-16.0,·,3.7,9.1,12.5
COc1cc2c(cc1NC(=O)c1cc(-c3ccncc3)nc3ccccc13)oc1ccccc12,-8.4,-11.6,84.7*,25.1,4.0,2.3
COc1ccc(CCNc2c3ccccc3nc3ccccc23)cc1OC,20.9,-17.1,2.4,72.8*,-0.8,50.9*
Cc1cc(/C=C2\C(=N)N3C(SCc4ccccc4)=NSC3=NC2=O)c(C)n1Cc1ccccc1,-10.2,-52.7*,87.6*,9.8,30.2,-15.5
COc1ccc(OC)c(NC(=O)CCn2c(=S)[nH]c3ccccc3c2=O)c1,5.4,-1.3,·,16.0,-0.5,1.5
CCN(CC)C(=O)Cn1cc(C(=O)C(=O)Nc2ccc3c(c2)OCCO3)c2ccccc21,-81.3,-31.4,·,-146.8,16.8,-192.3
O=C(c1ccc(C23CC4CC(CC(C4)C2)C3)o1)N1CCOCC1,-15.9,-3.0,76.5*,-56.9,-3.1,-64.0
CCSCC1COC(c2cccn2Cc2ccc(C)cc2)=N1 (configuration not stated),-2.5,-6.0,76.5*,-21.9,5.8,-27.9
COc1ccc(-c2cc(C(F)(F)F)nc(N3CCOCC3)n2)cc1,-18.2,12.2,64.8,13.7,-3.3,-3.7
CC(C)(C)C(=O)Nc1nc(=S)ss1,3.2,8.5,18.2,10.2,14.3,-15.2
O=C(Nc1sc2c(c1C(=O)NCC(O)CO)CCCC2)c1ccccc1 (configuration not stated),-14.8,-7.8,·,-3.1,12.1,-3.1
O=C(O)Cc1coc2cc3c(cc12)CCC3,14.4,2.5,-0.3,9.9,4.6,14.2
SMILES,MITF TRPM1 inh,KKLEB cytotox,CHOP inh,Peg3 prom inh,CF NFkB inh,HIF-2a inh
CCCCCCCCn1ccc(=N)cc1,9.9,7.1,62.1,9.1,1.7,10.0
CCCCCn1c(=O)c(-c2nc3ccccc3[nH]2)c(O)c2ccccc21,13.4,-1.4,85.7*,-91.7,-1.0,-55.4
O=C1CCC[C@@H]2Cc3nc4cc5c(cc4cc3[C@@H]3CCN1[C@H]23)OCO5,-13.4,3.9,·,-88.5,1.2,-140.0
COc1cccc(/C=N/Nc2ncnc(N)c2[N+](=O)[O-])c1OC,31.8,5.6,29.9,47.4,-3.7,18.1
CCc1cccc2c(C(=O)CN3C(=O)NC(C)(c4cccc5ccccc45)C3=O)c[nH]c12 (configuration not stated),1.0,-7.5,6.6,59.6*,-9.7,-3.1
CCOC(=O)N1CCc2c(sc(NC(=O)CN3CCN(C)CC3)c2C(=O)Nc2ccccc2)C1,0.0,-8.8,1.9,0.3,-15.8,7.0
Clc1ccc(OCCOCCNCc2ccccc2)cc1Cl,-5.3,-6.5,·,-16.6,3.6,7.6
COc1cc(NC(=O)CSc2nc3c(C)ccc(C)c3cc2C)c(C(=O)O)cc1OC,3.0,10.9,-35.8,13.5,-13.5,16.3
COc1ccccc1Nc1c2ccccc2nc2ccccc12,19.2,-25.9,·,87.8*,-39.8,17.4
O=C(NCC(=O)N1CCC(Cc2ccccc2)CC1)c1ccc(Cl)cc1,-2.5,5.3,·,-17.8,-15.7,-14.2
Cc1ccc(OCC(=O)NNC(=S)NC(=O)C(C)(C)C)c(Br)c1,2.1,-2.3,92.0*,20.8,19.8,-29.9
CCN1CCN(CCNC(=O)c2ccc3c(c2)N(Cc2ccc(F)cc2)C(=O)/C(=C/c2ccccc2)S3)CC1,91.7*,-25.5,106.6*,103.0*,37.2,29.1
CC=CCn1c(SCc2ccccc2)nc2c1c(=O)[nH]c(=O)n2C,·,3.7,·,-2.6,4.7,7.8
CCC(C)c1ccc(NC(=S)NC2CCN(Cc3ccccc3)CC2)cc1 (configuration not stated),19.0,-1.0,86.8*,77.3*,1.5,11.9
c1ccc(COc2ncnc3c2ncn3CCCN2CCN(Cc3cccc4ccccc34)CC2)cc1,·,-7.7,·,101.2*,1.0,-20.9
O=C(/C=C/c1ccccc1)NCc1ccco1,-35.7,1.5,-41.6,-51.2,-22.5,-99.9
c1ccc(CNc2nc(NCC3CC3)nc3cc(-c4ccccc4)sc23)cc1,·,-3.2,·,83.3*,-11.4,-77.6
Cc1sc2ncnc(NCC3CCCO3)c2c1C (configuration not stated),0.1,-7.0,27.0,13.5,-4.3,10.5
Cc1ccccc1N1CCN(C(=O)C2CCCCC2)CC1,-1.3,-3.6,-12.6,2.4,16.2,10.3
CC(C)c1cc(C(=O)OCC(=O)NC(=O)NCc2ccco2)c(O)c(C(C)C)c1,0.6,-15.1,102.1*,30.3,-4.3,5.7
CCOC(=O)c1ccc(-n2c(C)nc3c(cnn3-c3ccc(Cl)cc3)c2=O)cc1,3.2,8.7,76.1*,20.5,-4.3,23.1
CCN(CC)C(=O)CN(c1ccc(F)c(Cl)c1)S(C)(=O)=O,6.7,-6.1,75.5*,5.0,9.2,11.8
Cc1ccc(-c2oc3ccccc3c(=O)c2O)cc1,-35.4,-10.4,71.8*,-148.2,-5.5,-99.9
CC1=CC(C)(C)N=C(Nc2nc(C)c3cc(C)cc(C)c3n2)N1,-8.5,17.8,13.4,61.0*,-12.9,-11.4
Cc1cc(/C=C2/SC(=S)N(c3ccc([N+](=O)[O-])cc3)C2=O)c(C)n1-c1cccnc1,51.6,-3.8,71.1*,-0.8,-22.5,-32.7
